# Sampled rows, rich in hits. Any-hit rate of the full collection: about 1%.
# FadD28 FP inh: inhibitors of Mycobacterium tuberculosis FadD28 bisubstrate binding | FadD28 bisubstrate probe binding, fluorescence polarization | inhibition, % at 12.5 µM | hit rate 0.22% among 360,000 | AID 588549; in the data active = inhibition above about 8.5%, passing the limit was not always enough
# TcdB inh: inhibitors of Clostridioides difficile toxin B glycohydrolase. P18177. TcdB glycohydrolase enzymatic assay, plate reader. inhibition, % at 9.99 µM. hit rate 0.24% among 350,000. AID 652162; in the data active = inhibition above about 10%
# Target sequence (P18177 whole entry, looked up): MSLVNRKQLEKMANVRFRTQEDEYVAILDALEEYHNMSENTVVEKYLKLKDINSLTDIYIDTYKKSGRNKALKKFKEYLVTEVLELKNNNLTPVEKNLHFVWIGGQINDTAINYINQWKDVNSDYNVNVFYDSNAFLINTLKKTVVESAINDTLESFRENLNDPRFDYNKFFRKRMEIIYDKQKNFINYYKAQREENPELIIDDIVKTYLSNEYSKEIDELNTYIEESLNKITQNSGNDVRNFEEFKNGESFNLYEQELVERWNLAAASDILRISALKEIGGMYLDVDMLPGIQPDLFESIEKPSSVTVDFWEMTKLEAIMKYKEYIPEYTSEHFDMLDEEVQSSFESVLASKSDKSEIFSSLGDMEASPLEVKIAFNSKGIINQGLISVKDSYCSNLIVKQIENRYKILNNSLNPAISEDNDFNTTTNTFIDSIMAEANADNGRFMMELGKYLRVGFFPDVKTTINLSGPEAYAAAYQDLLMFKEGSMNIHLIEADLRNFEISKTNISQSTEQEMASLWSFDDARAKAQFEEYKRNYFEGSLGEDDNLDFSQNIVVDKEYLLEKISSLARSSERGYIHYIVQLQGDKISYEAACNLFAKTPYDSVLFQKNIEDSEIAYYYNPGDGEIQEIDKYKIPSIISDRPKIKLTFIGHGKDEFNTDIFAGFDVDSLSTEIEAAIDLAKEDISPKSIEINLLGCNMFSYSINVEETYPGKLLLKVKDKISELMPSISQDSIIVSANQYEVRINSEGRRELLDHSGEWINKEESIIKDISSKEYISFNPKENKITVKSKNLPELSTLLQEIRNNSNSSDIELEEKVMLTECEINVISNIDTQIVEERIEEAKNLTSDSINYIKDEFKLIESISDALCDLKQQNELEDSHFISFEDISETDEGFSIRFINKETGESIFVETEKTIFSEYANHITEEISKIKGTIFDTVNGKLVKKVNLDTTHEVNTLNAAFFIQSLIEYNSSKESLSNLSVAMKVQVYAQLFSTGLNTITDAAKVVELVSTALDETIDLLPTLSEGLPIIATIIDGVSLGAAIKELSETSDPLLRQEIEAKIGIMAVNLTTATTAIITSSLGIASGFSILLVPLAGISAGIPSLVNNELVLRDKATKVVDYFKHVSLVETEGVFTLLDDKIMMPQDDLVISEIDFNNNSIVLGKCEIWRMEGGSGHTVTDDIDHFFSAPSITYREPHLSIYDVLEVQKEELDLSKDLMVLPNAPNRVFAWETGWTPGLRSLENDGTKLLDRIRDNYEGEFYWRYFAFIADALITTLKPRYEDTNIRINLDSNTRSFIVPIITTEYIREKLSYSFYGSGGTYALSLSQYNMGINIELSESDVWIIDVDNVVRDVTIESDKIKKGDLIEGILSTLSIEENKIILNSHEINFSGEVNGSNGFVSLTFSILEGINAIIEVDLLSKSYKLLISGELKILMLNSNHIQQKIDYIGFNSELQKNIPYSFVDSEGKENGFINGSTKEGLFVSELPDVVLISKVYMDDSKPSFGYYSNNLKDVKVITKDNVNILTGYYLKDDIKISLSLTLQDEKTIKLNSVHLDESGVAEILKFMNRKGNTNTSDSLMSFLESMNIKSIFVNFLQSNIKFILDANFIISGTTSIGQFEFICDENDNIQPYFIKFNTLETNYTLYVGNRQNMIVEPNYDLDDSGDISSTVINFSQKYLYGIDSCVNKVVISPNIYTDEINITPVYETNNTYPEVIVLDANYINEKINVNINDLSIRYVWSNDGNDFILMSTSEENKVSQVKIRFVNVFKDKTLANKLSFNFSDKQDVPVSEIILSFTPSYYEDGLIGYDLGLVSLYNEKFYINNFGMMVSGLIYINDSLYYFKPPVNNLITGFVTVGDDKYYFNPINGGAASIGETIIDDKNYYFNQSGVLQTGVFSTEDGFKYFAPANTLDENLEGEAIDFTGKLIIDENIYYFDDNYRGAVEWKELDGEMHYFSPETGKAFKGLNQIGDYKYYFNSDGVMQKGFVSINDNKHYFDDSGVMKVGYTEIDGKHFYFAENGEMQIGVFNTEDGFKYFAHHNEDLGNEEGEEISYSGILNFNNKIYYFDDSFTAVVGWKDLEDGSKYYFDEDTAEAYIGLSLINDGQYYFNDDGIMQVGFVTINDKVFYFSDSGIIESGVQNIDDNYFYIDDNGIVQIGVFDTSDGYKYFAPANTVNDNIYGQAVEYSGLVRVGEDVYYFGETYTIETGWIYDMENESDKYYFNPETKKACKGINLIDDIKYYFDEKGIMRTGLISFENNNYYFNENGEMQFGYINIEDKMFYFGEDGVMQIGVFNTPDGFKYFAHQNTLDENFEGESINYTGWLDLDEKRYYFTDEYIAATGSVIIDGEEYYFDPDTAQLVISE
# BioA inh: blocks M. tuberculosis BioA enzyme activity | purified M. tuberculosis BioA enzyme, plate reader | inhibition, % at 9.99 µM | hit rate 0.096% among 360,000; in the data active = inhibition above about 40%
# MazEF act: activators of E. coli MazEF toxin-antitoxin RNase | FAM/BHQ RNA-DNA oligo cleavage fluorescence, 5 h | activation, % at 20 µM | hit rate 0.32% among 350,000 | AID 504720; in the data active = activation above about 50%
# Y pestis TopoI: Y. pestis Topo-I inhibition via cleavage products; Y. pestis Topo-I cleavage product accumulation, plate reader; activity, % at 10 µM; hit rate 0.064% among 360,000; in the data active = activity above about 50%, passing the limit was not always enough
# VHR inh abs: DUSP3 (human) phosphatase inhibition. AID 1654. inhibition, % at 13.3 µM. hit rate 0.52% among 290,000. recombinant VHR phosphatase, pNPP absorbance; in the data active = inhibition above about 50%
# Starred values were filed as active, the others as inactive; . = no result given; + = active, no number.
SMILES,FadD28 FP inh,TcdB inh,BioA inh,MazEF act,Y pestis TopoI,VHR inh abs
O=C(O)C(c1ccccc1)N1C(=O)/C(=C\c2ccc(-c3ccccc3Cl)o2)SC1=S (stereo not given),11*,-1,4,-338,-1,4
O=C(O)CN1C(=O)/C(=C/c2ccc(SCc3ccccc3)o2)SC1=S,5,2,.,123*,4,48
O=C(C1CCC1)N1CCCCN2[C@H](CO)[C@@H](c3ccc(C#CC4CCCC4)cc3)[C@H]2C1,.,0,2,.,.,.
Cc1ccc(CNC(=O)C(Cc2ccccc2)NS(=O)(=O)c2cccs2)cc1 (stereo not given),16*,1,5,-6,14,-4
O=C(O)C(c1ccccc1)N1C(=O)/C(=C\c2ccc(-c3ccc(Br)cc3)o2)SC1=S (stereo not given),27*,2,18,-237,-11,-16
COc1ccc(CN(Cc2ccc(C(=O)O)cc2)C(=S)Nc2ccccc2C)cc1OC,-1,1,-1,4,9,3
COCCCN1C2=C(C(=O)CC(C)(C)C2)C(c2ccc(OC)c(OC)c2)C2=C1CC(C)(C)CC2=O,0,-8,1,-2,6,51*
COc1ccc(NC(=O)Nc2ccc3c(c2)C(=O)N([C@H](C)CO)C[C@H](C)[C@H](CN(C)C(=O)CCC(F)(F)F)OCCCC[C@@H](C)O3)cc1,.,.,-4,.,.,.
CCOC(=O)N1CCN(S(=O)(=O)c2ccc(C(=O)NNc3nc4c(C)cc(C)cc4s3)cc2)CC1,15*,1,-1,7,28,11
CCOC(=O)C1=C(C)NC2=C(C(=O)C(C(=O)OCC)C(c3ccco3)C2)C1c1ccccn1 (stereo not given),-2,.,.,63*,4,-6
CC1(C)CC(=O)C(C=Nc2ccc(N)cc2)=C(O)C1,-8,13*,.,5,-1,22
COc1ccccc1C(=O)N/C(N)=N/c1nc2ccccc2o1,-3,.,-2,61*,3,38
Cc1ccn(-c2ccc([N+](=O)[O-])cc2)n1,-3,.,0,-6,-1,12
O=C(C[C@H]1C=C[C@H](NC(=O)Nc2ccc(F)cc2)[C@@H](CO)O1)NCc1cccc(F)c1,.,0,-1,.,.,.
O=C(C[C@@H]1CC[C@H]2[C@@H](COC[C@H](O)CN2S(=O)(=O)c2ccccc2)O1)Nc1ccccc1,.,1,2,.,.,.
COc1ccccc1NC(=O)CCN1CCN(C)CC1,-3,1,.,5,1,-23
COCCCNC(=S)N(CCO)Cc1cc2cc3c(cc2[nH]c1=O)OCO3,0,0,0,-4,-4,52*
CN1C(=O)c2cc(NC(=O)C3CCOCC3)ccc2OC[C@@H]2O[C@H](CC(=O)NCc3ccc4c(c3)OCO4)CC[C@@H]21,.,0,1,.,.,.
CC(C)(C)c1ccc(C(=O)C2CCCN(C(=O)C3CCOCC3)C2)cc1 (stereo not given),1,-2,0,73*,26,-27
Cc1c(C(=O)O)sc2nc(-c3cccs3)cc(C(F)(F)F)c12,-23,0,4,-11,14,26
O=C(O)c1ccccc1-c1ccc(/C=c2\sc3nc4cc(Br)cnc4n3c2=O)o1,24*,.,0,-442,-4,20
CCOC(=O)CNC(=O)CNC(=O)c1ccc(OCC(C)C)cc1,-1,.,1,-3,8,53*
COc1ccc(/C=C(/NC(=O)c2ccccc2)C(=O)NCCCn2ccnc2)cc1OC,-4,1,1,13,3,16
O=C(CN1C(=O)NC2(CCOc3ccccc32)C1=O)c1ccc(Cl)s1 (stereo not given),9.6*,1,0,0,-6,.
CN(C)C(=O)C[C@@H]1CC[C@@H]2[C@H](COC[C@H](O)CN2CC2CC2)O1,.,-3,-5,.,.,.
SMILES,FadD28 FP inh,TcdB inh,BioA inh,MazEF act,Y pestis TopoI,VHR inh abs
Cn1cccc1/C=C1\SC(=S)N(NC(=O)c2ccccc2Cl)C1=O,-9,.,.,-18,-1,0
C[C@H](CO)N1C[C@H](C)[C@H](CN(C)C(=O)c2ccncc2)Oc2ncc(C3=CCCC3)cc2C1=O,.,0,-3,.,.,.
Cc1ccc(CSCCNC(=O)c2ccc(NS(C)(=O)=O)cc2)cc1,15*,-1,-2,-3,7,11
CN(C)C(=O)CSc1nc(-c2ccccc2)c(-c2ccccc2)o1,-6,3,2,-6,30,51*
CCCCCCCCCn1cc(C(C)=O)c(=O)[nH]c1=O,-5,.,-1,1,5,50*
O=C(Nc1cccc(Cl)c1)c1ccc(NCC2CCCO2)c([N+](=O)[O-])c1 (stereo not given),-1,1,-1,67*,0,5
Cc1ccc(C)n1-c1ccc(-c2ccn[nH]2)cc1,0,0,-2,91*,-8,8
O=C(C[C@H]1C=C[C@@H](NS(=O)(=O)c2ccccc2F)[C@H](CO)O1)NCCCN1CCOCC1,.,0,-2,.,.,.
O=C(CSc1nc2ccccc2c(=O)n1Cc1ccco1)NCc1ccccc1,-1,.,-1,1,17,.
Cc1noc(C)c1S(=O)(=O)Nc1ccc2c(c1)C(=O)N([C@@H](C)CO)C[C@H](C)[C@@H](CN(C)S(=O)(=O)c1cn(C)cn1)OCCCC[C@H](C)O2,.,0,-1,.,.,.
CCn1c(=O)cc(SCC(=O)NCc2cccnc2)c2ccccc21,-2,.,-1,-1,2,19
CCN(CC(=O)Nc1ccc(NC(C)=O)cc1)C(=O)/C=C/c1ccccc1,-4,0,0,0,-6,.
Cn1c(NC(=O)c2cccc(Cn3cc(Cl)cn3)c2)nc2ccccc21,-2,.,-2,-35,12,22
CC1=NN(c2ccc([N+](=O)[O-])cc2)C(=O)/C1=C\N(C)C,-2,1,.,-13,-9,1
Cc1ccc(NC(=O)CS(=O)CC(=O)Nc2ccccc2-c2ccc(C)o2)cc1 (stereo not given),0,1,-1,300*,13,2
CO[C@H]1CN(C)C(=O)c2cc(NS(C)(=O)=O)ccc2OC[C@H](C)N(CC2CCCCC2)C[C@@H]1C,.,0,5,.,.,.
COc1ccc(/C=N/Nc2ccc([N+](=O)[O-])cc2S(=O)(=O)N2CCN(C)CC2)cc1,-1,0,1,166*,-4,5
Cc1ccc(C(=O)OCC(=O)Nc2c(C)n(C)n(-c3ccccc3)c2=O)cc1[N+](=O)[O-],-2,0,.,50*,1,14
CO[C@@H]1CN(C)C(=O)c2ccc(NC(=O)c3ccc(F)cc3)cc2OC[C@@H](C)NC[C@@H]1C,.,0,.,.,.,.
O=C(CCN1c2ccccc2Sc2ccccc21)OCC(=O)N1CCN(C(=O)c2ccco2)CC1,4,.,0,-2,52*,22
COc1ccc(Cl)cc1NC(=O)CSc1nnc(-c2ccco2)o1,-1,19*,2,5,4,10
CCOc1ccccc1C(=O)Nc1cc(Cl)ccc1O,-4,.,9,68*,-14,9
Oc1ccc(/C=N/Nc2ccnc3cc(Cl)ccc23)c(O)c1O,1,1,-1,10,-38,6
